FGF22 binding: shifts melting point of recombinant human FGF22; Q9HCT0; recombinant FGF22 thermal shift, SYPRO orange fluorescence; percent of sucrose octasulfate shift, DMSO zero; activity (Tm shift, normalised), % at 9.99 µM; actives 1.5% (n = 340,000); AID 651658;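 active means mean Tm shift, scaled 0 neutral to 100 positive control, at about 1.3% or above, every replicate too, limit read from the data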
Target sequence (Q9HCT0 whole entry, looked up): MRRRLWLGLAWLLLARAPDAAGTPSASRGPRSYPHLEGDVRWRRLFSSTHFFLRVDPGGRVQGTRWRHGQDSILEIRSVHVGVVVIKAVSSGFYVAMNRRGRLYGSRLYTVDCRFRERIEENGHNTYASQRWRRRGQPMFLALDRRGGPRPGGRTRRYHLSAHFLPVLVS
ADAM17 inh: inhibits human ADAM17; actives 0.83% (n = 370,000); recombinant ADAM17, EDANS/DABCYL FRET peptide cleavage; inhibition, % at 6.95 µM; P78536;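 active means inhibition above the mean of compounds lying between control limits plus 3 SD, set per campaign, cut at about 8.5% in these data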
proKLK7 act: proKLK7 (human) activation, primary screen; purified proKLK7, EDANS-DABCYL substrate fluorescence; 100% is mature enzyme control, 0% vehicle; P49862; activation, % at 7 µM; actives 0.9% (n = 370,000);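 active means activation above the mean of all tested compounds plus 3 SD, computed per campaign excluding outliers beyond control limits, cut at about 13% in these data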
Target sequence (P49862 whole entry, looked up): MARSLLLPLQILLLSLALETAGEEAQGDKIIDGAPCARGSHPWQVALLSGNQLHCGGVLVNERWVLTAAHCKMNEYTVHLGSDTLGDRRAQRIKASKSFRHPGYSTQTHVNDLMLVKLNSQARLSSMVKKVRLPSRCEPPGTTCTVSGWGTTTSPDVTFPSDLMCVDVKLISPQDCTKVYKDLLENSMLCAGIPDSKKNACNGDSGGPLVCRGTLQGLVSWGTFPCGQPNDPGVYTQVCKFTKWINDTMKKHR
ADAM10 inh: ADAM10 inhibition, QFRET primary screen. recombinant ADAM10, EDANS/DABCYL FRET peptide cleavage, 3 h. actives 0.62% (n = 370,000). O14672. inhibition, % at 7 µM;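 active means inhibition above a per-campaign cutoff equal to the mean of compounds falling between control-based bounds plus 3 SD, cut at about 20% in these data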
Ecoli rRNA inh: inhibitors of bacterial rRNA selective over humanized ribosomes. actives 1.6% (n = 350,000). GFP signal change (wild-type ribosome), % (concentration not given with the values). E. coli WT GFP vs humanized-ribosome RFP mutants, fluorescence, 24 h; hits give low values; DMSO median 0, no signal -100;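 active means significant combined selectivity score with lowered wild-type GFP, culture density cut under 30%, mutant RFP and density less affected; inactive means any of these conditions unmet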
KLK7 act conf: confirmation of human kallikrein-7 zymogen activators | shares compounds with proKLK7 act | purified proKLK7, EDANS-DABCYL substrate fluorescence; scaled: vehicle 0, mature enzyme 100 | activation, % at 7 µM | actives 68% (n = 3,200);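 active means activation, as change over the incubation, above the mean of all tested compounds plus 3 SD, cut at about 13% in these data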
EDANS-DABCYL int: fluorescence interference counter-screen for KLK7 activators; shares compounds with proKLK7 act; EDANS-DABCYL substrate fluorescence interference, no enzyme, 4 h; solvent 0%, active enzyme control 100%; activation, % at 7 µM; actives 80% (n = 3,200); AID 686952;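 active means activation above the all-compound mean plus 3 SD, ignoring values outside control-based bounds, cut at about 4.8% in these data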;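 further: value is the 4 h activation minus the activation read at time zero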
K7 EDANS ctr: counter-screen for kallikrein-7 activators: EDANS-DABCYL interference, dose response | actives 20% (n = 250) | shares compounds with proKLK7 act | EC50, µM | EDANS-DABCYL peptide fluorescence interference, no enzyme | AID 720493;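 active means compounds that raise the fluorescence signal in this interference counterscreen, with EC50 at or below 10 µM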;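 further: intact quenched peptide substrate alone read at 355 nm excitation and 520 nm emission; signal is fluorescence gain from T0 to T4 after four hours at room temperature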
Each line names hits and unclear results; the compound was inactive in the other large screens (follow-up assays come after a bar, where shown). This is a sample that favours compounds with a hit; in the whole collection about 3.8% have one here.

COc1ccccc1-n1c(-c2cc(-c3ccc(F)cc3)n[nH]2)n[nH]c1=S	none
Cc1cccc(C=Nc2ccccc2C(N)=O)c1	proKLK7 act 13 | KLK7 act conf 28 | EDANS-DABCYL int 22 | K7 EDANS ctr inactive
Cc1ccccc1-c1ccc([C@@H]2[C@H]3CN(C(=O)c4cccnc4)CC(=O)N3[C@H]2CO)cc1	none (no result: FGF22 binding, ADAM17 inh, proKLK7 act, ADAM10 inh)
COc1ccc2c(c1OC)C(=O)OC2C/C(=N\NC(N)=O)c1ccccc1 (stereo unspecified)	none
COc1ccc(CN(C)C[C@@H]2Oc3c(NC(=O)C4CCOCC4)cccc3C(=O)N([C@@H](C)CO)C[C@H]2C)cc1	none (no result: ADAM17 inh, proKLK7 act, ADAM10 inh)
CC(C)c1ccc2[nH]c3c(c2c1)CCCC3=O	proKLK7 act 14 | KLK7 act conf inactive | EDANS-DABCYL int inactive
COCc1cc(C)nc(SCC(=O)Nc2nc(C)cs2)c1C#N	proKLK7 act 76 | KLK7 act conf 140 | EDANS-DABCYL int 136
O=C1c2ccccc2NC(c2ccncc2)N1c1ccccn1 (stereo unspecified)	proKLK7 act 36 (no result: FGF22 binding, Ecoli rRNA inh) | KLK7 act conf 18 | EDANS-DABCYL int 29
O=C1C=C(c2ccc3[nH]ccc3c2)CCC1	none
c1cncc(C2Nc3ccccc3-c3nc4ccccc4n32)c1 (stereo unspecified)	proKLK7 act 56 | KLK7 act conf inactive | EDANS-DABCYL int 5.7
Oc1ccc(C2=NNC(=NCc3ccc4c(c3)OCO4)SC2)c(O)c1	none (no result: FGF22 binding, Ecoli rRNA inh)
O=C(c1cccs1)N1CCc2ccccc21	none (no result: FGF22 binding, Ecoli rRNA inh)
COC(=O)CSc1nc(C)cc(C)c1C#N	proKLK7 act 58 | KLK7 act conf 125 | EDANS-DABCYL int 121
CCOC(=O)c1cc2ccc3ccccc3c2oc1=O	proKLK7 act 53.0 | KLK7 act conf 74.1 | EDANS-DABCYL int 75.8
Fc1ccc(C2C3=C(Nc4ncnn42)c2ccccc2OC3c2ccncc2)cc1 (stereo unspecified)	proKLK7 act 13.2 (no result: FGF22 binding, Ecoli rRNA inh) | KLK7 act conf 22.9 | EDANS-DABCYL int 25.6
CCc1cc(=O)oc2c3c(cc(OCC(=O)N[C@H](C(=O)O)[C@H](C)CC)c12)OC(C)(C)CC3	proKLK7 act 47.9 | KLK7 act conf 48.6 | EDANS-DABCYL int 49.2
COCC#Cc1cnc2c(c1)C(=O)N([C@@H](C)CO)C[C@@H](C)[C@@H](CN(C)S(=O)(=O)c1cn(C)cn1)O2	none (no result: ADAM17 inh, proKLK7 act, ADAM10 inh)
COc1ccccc1-c1coc2c(CN(C)C)c(O)ccc2c1=O	proKLK7 act 50 | KLK7 act conf 78 | EDANS-DABCYL int 70
C/C(CC(=O)Nc1ccc([N+](=O)[O-])cc1)=N/NC(=O)C1C2CCCCC21 (stereo unspecified)	none
CCOC(=O)N1CCN(S(=O)(=O)c2ccc(C(=O)Nc3sc4c(c3C(N)=O)CC(C)(C)NC4(C)C)cc2)CC1	proKLK7 act 56.9 | KLK7 act conf inactive | EDANS-DABCYL int inactive
O=C(CCCc1ccccc1)Nc1cccc([N+](=O)[O-])c1	none
O=C(C[C@@H]1C=C[C@H](NS(=O)(=O)c2ccccc2)[C@@H](CO)O1)N1CCC(Cc2ccccc2)CC1	none (no result: ADAM17 inh, proKLK7 act, ADAM10 inh)
O=C(C[C@H]1C=C[C@H](NC(=O)C2CCC2)[C@H](CO)O1)NCc1ccncc1	none (no result: ADAM17 inh, proKLK7 act, ADAM10 inh)
O=C(Cn1ccccc1=O)c1ccc(Cl)cc1	none
O=C(Nc1nc2nccc(-c3ccccc3)n2n1)C(Cl)(Cl)Cl	proKLK7 act 39 (no result: Ecoli rRNA inh) | KLK7 act conf 47 | EDANS-DABCYL int 46
CC(=O)c1ccc(-c2ccc(C(=O)NCC3CCCO3)o2)cc1 (stereo unspecified)	proKLK7 act 29 | KLK7 act conf 43 | EDANS-DABCYL int 45
O=C1c2ccccc2C(=O)N1c1nc2nccc(-c3ccccc3)n2n1	none (no result: FGF22 binding, Ecoli rRNA inh)
CCN(Cc1cnn(C)c1)C(=O)c1cc(COc2ccc3c(c2)CCCC3)on1	none
COCCCNC(=O)/C(C#N)=C/c1c(N2CCN(C)CC2)nc2ccccn2c1=O	proKLK7 act 16.8 | KLK7 act conf inactive | EDANS-DABCYL int 12.1
CC(C)=CCn1c2ccc(NC(=O)Nc3ccc(N(C)C)cc3)cc2c(=O)n1C	proKLK7 act 14 (no result: Ecoli rRNA inh) | KLK7 act conf inactive | EDANS-DABCYL int 6.5
CC(=O)Nc1ccc(S(=O)(=O)Nc2nc3ccccc3nc2-n2ccc(=NC(=O)c3ccc(F)cc3)cc2)cc1	proKLK7 act 81 | KLK7 act conf 96 | EDANS-DABCYL int 87
C[C@@H]1CN([C@H](C)CO)C(=O)c2cc(NC(=O)NC3CCCCC3)ccc2O[C@@H](C)CCCCO[C@H]1CN(C)C(=O)NC1CCCCC1	none (no result: ADAM17 inh, proKLK7 act, ADAM10 inh)
O=c1[nH]c2cc3c(cc2cc1C(c1nnnn1CC1CCCO1)N1CCCC1)OCO3 (stereo unspecified)	proKLK7 act 15 (no result: FGF22 binding, Ecoli rRNA inh) | KLK7 act conf inactive | EDANS-DABCYL int 9.4
CCCc1cc(=O)oc2c3c(cc(OCC(=O)N[C@@H](CSC)C(=O)O)c12)OC(C)(C)CC3	proKLK7 act 31.8 | KLK7 act conf 35.3 | EDANS-DABCYL int 30.6
CN(C)CCNc1ccc2nnn3c4ccc(O)cc4c(=O)c1c23	none
CC(=O)N(C)C[C@H]1Oc2ncc(-c3ccccc3F)cc2C(=O)N([C@@H](C)CO)C[C@H]1C	none (no result: ADAM17 inh, proKLK7 act, ADAM10 inh)
NCC[C@@H]1CC[C@@H](NC(=O)c2ccccc2F)[C@H](CO)O1	none (no result: ADAM17 inh, proKLK7 act, ADAM10 inh)
Cc1cc(C)c(C#N)c(SCC(=O)C2CC2)n1	proKLK7 act 89 | KLK7 act conf 121 | EDANS-DABCYL int 135
COc1cc2c(cc1OC)C(=O)CC(C)S2 (stereo unspecified)	proKLK7 act 13.8 (no result: FGF22 binding, Ecoli rRNA inh) | KLK7 act conf 31.9 | EDANS-DABCYL int 26.2
CCN(CC)S(=O)(=O)c1ccc(C)c(NC(=O)CNc2cccc(S(=O)(=O)N3CCCC3)c2)c1	none
Cc1onc(-c2ccccc2Cl)c1C(=O)NC(=S)Nc1ccccc1C(N)=O	proKLK7 act 13 (no result: FGF22 binding, Ecoli rRNA inh) | KLK7 act conf inactive | EDANS-DABCYL int 9.1
Cc1ccc(NC(=O)CN(C)C(=O)C(C)OC(=O)c2ccccc2NCCO)cc1 (stereo unspecified)	proKLK7 act 21 | KLK7 act conf inactive | EDANS-DABCYL int inactive
COc1ccccc1Oc1coc2c(CN(C)C)c(O)ccc2c1=O	proKLK7 act 62 (no result: FGF22 binding, Ecoli rRNA inh) | KLK7 act conf 63 | EDANS-DABCYL int 69
O=C(C[C@@H]1CC[C@H]2[C@@H](COC[C@@H](O)CN2Cc2ccc(Cl)cc2)O1)NCCc1ccccc1	none (no result: ADAM17 inh, proKLK7 act, ADAM10 inh)
Cc1nn2cc(-c3ccccc3)nc2[nH]c1=O	proKLK7 act 49 (no result: FGF22 binding, Ecoli rRNA inh) | KLK7 act conf 74 | EDANS-DABCYL int 80

Source: PubChem BioAssay (several laboratories)
